Assay results taken from PubChem BioAssay AID1159580 (chemical genetic matrix, 2015).
Where “and” joins values, the source holds several entries; their conditions need not be identical. Identical values can stand only once. Screen size: about 5,500 compounds; about 2,000 (36%) were called active. Not shown: some 18% with an inconclusive outcome. Cut-off read from the data, not from the text of the source: active = normalized growth mostly below about 0.91 (no sharp cut-off); inconclusive = no clear call, values can overlap the other calls; inactive = mostly above about 0.92. The list shows a part of the results.

Test: chemical genetic growth profiling, strain panel (AID 1159580);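 note: tested at 20 µM; growth read once vehicle control cultures reached saturation at 30 °C; 1 = growth at the plate median or of vehicle wells; lower values mean less growth of the strain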
Settings: S. cerevisiae deletion strains, growth OD
[1] = locus YGR078C, strain PAC10, active compounds read low
[2] = locus YMR307W, strain GAS1, active compounds read low
[3] = locus YNL153C, strain GIM3, active compounds read low

Measured: normalized growth

N.N.N.N.N.N.N.N.N.N.N.N.N.N.O.O.[Ru+4].[Ru+5].[Ru+5]
inactive: locus YMR263W, strain SAP30, active compounds read low 0.993
active: locus YAL040C, strain CLN3, active compounds read low 0.206 | locus YDR363W, strain ESC2, active compounds read low 0.323 | locus YER002W, strain NOP16, active compounds read low 0.155 | [1] 0.158 | locus YGR229C, strain SMI1, active compounds read low 0.151 | locus YJR075W, strain HOC1, active compounds read low 0.115 | [2] 0.218 | locus YNL128W, strain TEP1, active compounds read low 0.194 | [3] 0.193 | locus YNL175C, strain NOP13, active compounds read low 0.175 | locus YNL197C, strain WHI3, active compounds read low 0.154 | locus YNL224C, strain SQS1, active compounds read low 0.173 | locus YOR083W, strain WHI5 (second series), active compounds read low 0.167

CCN(CC)CCOC(=O)C(Cc1cccc2ccccc12)CC1CCCO1 (centres undefined)
inactive: locus YAL013W, strain DEP1, active compounds read low 1.03 | locus YAL021C, strain ccr4, active compounds read low 1 | locus YAL026C, strain drs2, active compounds read low 1.01 | locus YAL030W, strain snc1, active compounds read low 0.998 | locus YBL061C, strain skt5, active compounds read low 1.01 | locus YBR009C, strain hhf1, active compounds read low 1.01 | locus YBR021W, strain FUR4, active compounds read low 1.02 | locus YBR023C, strain chs3, active compounds read low 1.01 | locus YBR171W, strain sec66, active compounds read low 1.02 | locus YBR229C, strain ROT2, active compounds read low 1 | locus YBR231C, strain swc5, active compounds read low 0.995 | locus YBR279W, strain paf1, active compounds read low 1.01 | locus YCL011C, strain gbp2, active compounds read low 1.01 | locus YCL016C, strain dcc1, active compounds read low 1.01 | locus YCL029C, strain bik1, active compounds read low 1.01 | locus YCL061C, strain MRC1, active compounds read low 1.01 | locus YCL069W, strain vba3, active compounds read low 1.01 | locus YCR088W, strain abp1, active compounds read low 1 | locus YDL005C, strain med2, active compounds read low 1.01 | locus YDL035C, strain GPR1, active compounds read low 1.02 | locus YDL040C, strain nat1, active compounds read low 1.01 | locus YDL074C, strain BRE1, active compounds read low 1.02 | locus YDL101C, strain DUN1, active compounds read low 1 | locus YDL134C, strain PPH21, active compounds read low 1.01 | locus YDL185W, strain tfp1, active compounds read low 1.01 | locus YDL192W, strain arf1, active compounds read low 1.01 | locus YDR001C, strain nth1, active compounds read low 1.01 | locus YDR069C, strain doa4, active compounds read low 1.02 | locus YDR101C, strain arx1, active compounds read low 1.02 | locus YDR137W, strain rgp1, active compounds read low 1.07 | locus YDR159W, strain sac3, active compounds read low 1.02 | locus YDR162C, strain NBP2, active compounds read low 1.02 | locus YDR195W, strain ref2 0.996 | locus YDR297W, strain sur2, active compounds read low 1.01 | locus YDR318W, strain mcm21, active compounds read low 1 | locus YDR334W, strain swr1, active compounds read low 1.01 | locus YDR335W, strain msn5, active compounds read low 1.01 | locus YDR388W, active compounds read low 1.01 | locus YDR392W, strain spt3, active compounds read low 1.01 | locus YDR502C, strain sam2, active compounds read low 1.01 | locus YEL003W, strain gim4, active compounds read low 1.01 | locus YEL037C, strain rad23, active compounds read low 1.01 | locus YEL061C, strain CIN8 (second series), active compounds read low 1.01 | locus YEL061C, strain CIN8, active compounds read low 1.01 | locus YER015W, strain faa2, active compounds read low 1.01 | locus YER016W, strain bim1, active compounds read low 1.01 | locus YER110C, active compounds read low 0.99 | locus YER111C, strain swi4, active compounds read low 1.01 | locus YER155C, strain BEM2 (second series), active compounds read low 1.01 | locus YER155C, strain BEM2, active compounds read low 1 | locus YER167W, strain BCK2, active compounds read low 1.01 | locus YFR010W, strain ubp6, active compounds read low 1.02 | locus YGL078C, strain dbp3, active compounds read low 1.02 | locus YGL086W, strain mad1, active compounds read low 1.01 | locus YGL167C, strain pmr1, active compounds read low 1.01 | locus YGL173C, strain kem1, active compounds read low 1.01 | locus YGL227W, strain vid30, active compounds read low 1 | locus YGL240W, strain doc1, active compounds read low 1.01 | locus YGL248W, strain PDE1, active compounds read low 1.01 | locus YGL253W, strain hxk2, active compounds read low 1.01 | [1] 1.03 | locus YGR135W, strain pre9, active compounds read low 0.998 | locus YGR252W, strain gcn5, active compounds read low 1.02 | locus YHR013C, strain ard1, active compounds read low 1.01 | locus YHR027C, strain rpn1, active compounds read low 1.01 | locus YHR030C, strain SLT2, active compounds read low 1.01 and 0.997 | locus YHR079C, strain IRE1 (second series), active compounds read low 1 | locus YHR079C, strain IRE1, active compounds read low 0.985 | locus YHR094C, strain hxt1, active compounds read low 0.997 | locus YHR129C, strain ARP1, active compounds read low 1.01 | locus YHR142W, strain chs7, active compounds read low 1.02 | locus YHR200W, strain rpn10, active compounds read low 1.01 | locus YIL066C, strain RNR3, active compounds read low 1.03 | locus YIL073C, strain SPO22, active compounds read low 1.08 | locus YIL125W, strain kgd1, active compounds read low 1 | locus YIR030C, strain dcg1, active compounds read low 1.01 | locus YJL092W, strain hpr5, active compounds read low 1.01 | locus YJL095W, strain BCK1 (second series), active compounds read low 1 | locus YJL095W, strain BCK1, active compounds read low 1.03 and 0.993 | locus YJL115W, strain asf1, active compounds read low 1 | locus YJL129C, strain trk1, active compounds read low 0.998 | locus YJL134W, strain LCB3, active compounds read low 1 | locus YJL154C, strain vps35, active compounds read low 1.01 | locus YJL164C, strain tpk1, active compounds read low 1.01 | locus YJL166W, strain qcr8, active compounds read low 1 | locus YJL168C, strain set2, active compounds read low 0.998 | locus YJL187C, strain SWE1 (second series), active compounds read low 1.02 | locus YJL187C, strain SWE1, active compounds read low 1.01 | locus YJR043C, strain POL32, active compounds read low 1.02 | locus YJR066W, strain TOR1, active compounds read low 0.95 | locus YKL009W, strain mrt4, active compounds read low 0.989 | locus YKL068W, active compounds read low 1 | locus YKL085W, strain MDH1 (second series), active compounds read low 1 | locus YKL085W, strain MDH1, active compounds read low 1 | locus YKL160W, strain elf1, active compounds read low 1 | locus YKR001C, strain vps1, active compounds read low 1.01 | locus YKR026C, strain gcn3, active compounds read low 1.01 | locus YKR091W, strain srl3, active compounds read low 1 | locus YLL001W, strain dnm1, active compounds read low 0.999 | locus YLL026W, active compounds read low 1 | locus YLL041C, strain sdh2, active compounds read low 1.01 | locus YLR027C, strain aat2, active compounds read low 1.01 | locus YLR039C, strain RIC1, active compounds read low 1.11 | locus YLR058C, strain SHM2, active compounds read low 1.01 | locus YLR102C, strain apc9, active compounds read low 0.992 | locus YLR113W, strain HOG1, active compounds read low 0.986 | locus YLR221C, strain rsa3, active compounds read low 1.01 | locus YLR258W, strain gsy2, active compounds read low 1 | locus YLR262C, strain YPT6 (second series), active compounds read low 1.03 | locus YLR262C, strain YPT6, active compounds read low 1.06 | locus YLR268W, strain sec22, active compounds read low 1.02 | locus YLR320W, strain mms22, active compounds read low 1.03 | locus YLR330W, strain CHS5, active compounds read low 1.01 | locus YLR342W, strain FKS1 (second series), active compounds read low 1.02 | locus YLR342W, strain FKS1, active compounds read low 1.01 | locus YLR357W, strain rsc2, active compounds read low 0.998 | locus YLR370C, strain arc18, active compounds read low 1.01 | locus YLR371W, strain rom2, active compounds read low 1.01 | locus YLR384C, strain iki3, active compounds read low 1.02 | locus YLR418C, strain cdc73, active compounds read low 1.02 | locus YML016C, strain PPZ1, active compounds read low 1 | locus YML032C, strain rad52, active compounds read low 1.01 | locus YML120C, strain ndi1, active compounds read low 1 | locus YML124C, strain tub3, active compounds read low 1 | locus YMR058W, strain fet3, active compounds read low 1.01 | locus YMR078C, strain ctf18, active compounds read low 1.02 | locus YMR125W, strain sto1, active compounds read low 1.01 | locus YMR129W, active compounds read low 1.01 | locus YMR205C, strain PFK2, active compounds read low 1.02 | locus YMR223W, strain ubp8, active compounds read low 1.02 | locus YMR231W, strain pep5, active compounds read low 1.02 | [2] 0.965 | locus YNL067W, strain RPL9B, active compounds read low 1.03 | locus YNL071W, strain lat1, active compounds read low 1.01 | [3] 1.03 | locus YNL183C, strain NPR1, active compounds read low 0.939 | locus YNL209W, strain ssb2, active compounds read low 1.02 | locus YNL233W, strain BNI4, active compounds read low 1.03 | locus YNL248C, strain rpa49, active compounds read low 1.01 | locus YNL250W, strain rad50, active compounds read low 1.01 | locus YNL271C, strain bni1, active compounds read low 0.998 | locus YNL298W, strain CLA4, active compounds read low 0.998 | locus YNL307C, strain MCK1, active compounds read low 1.02 | locus YNL322C, strain KRE1 (second series), active compounds read low 0.996 | locus YNR049C, strain mso1, active compounds read low 0.997 | locus YNR052C, strain pop2, active compounds read low 0.993 | locus YOL006C, strain TOP1, active compounds read low 1.14 | locus YOL012C, strain htz1 0.825 | locus YOL147C, strain pex11, active compounds read low 1 | locus YOR001W, strain rrp6, active compounds read low 1.01 | locus YOR061W, strain CKA2, active compounds read low 1.01 | locus YOR069W, strain VPS5, active compounds read low 1 | locus YOR070C, strain gyp1, active compounds read low 1 | locus YOR080W, strain dia2, active compounds read low 1 | locus YOR083W, strain WHI5, active compounds read low 1.01 | locus YOR106W, strain vam3, active compounds read low 0.998 | locus YOR136W, strain idh2, active compounds read low 1.01 | locus YOR144C, strain elg1, active compounds read low 1 | locus YOR184W, strain ser1, active compounds read low 1.01 | locus YOR231W, strain MKK1, active compounds read low 0.978 | locus YOR265W, strain rbl2, active compounds read low 1 | locus YOR270C, strain vph1, active compounds read low 1.03 | locus YOR290C, strain snf2, active compounds read low 1 | locus YOR316C, strain cot1, active compounds read low 1.01 | locus YPL051W, strain arl3, active compounds read low 1 | locus YPL055C, strain LGE1, active compounds read low 1.02 | locus YPL078C, strain atp4, active compounds read low 1.01 | locus YPL106C, strain sse1, active compounds read low 1.01 | locus YPL240C, strain hsp82, active compounds read low 1 | locus YPL256C, strain CLN2, active compounds read low 0.964 | locus YPR119W, strain clb2, active compounds read low 0.996 | locus YPR141C, strain kar3, active compounds read low 1.01 | locus YPR163C, strain tif3, active compounds read low 1.01 | locus YPR167C, strain met16, active compounds read low 1 | strain wtn01, active compounds read low 1
